Laboratory results reported in PubChem BioAssay (NCATS).
Inconclusive results are not listed. The source made the active and inactive calls. Unless noted, the call rests on the fitted dose curve; in most records, active means well fitted inhibition curve with a large enough effect; inconclusive means small, poorly fitted or top-dose-only effect; inactive means no such curve, though single readings can be large or run the other way.

Assays:
[1] = NS1 protein of Zika virus - qHTS assay to identify small molecule inhibitors in human HEK 293 cells (AID 1347053); further: series mostly up to about 46 µM; nearly all actives have a fitted effect of over 55% in size
Procedure, shortened: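 Inhibition of NS1 expression was scored in HEK 293 cells given compound 1 h ahead of MR766 virus (MOI = 0.5). Following 24 h at 37 C, two anti-NS1 antibodies generated a TR-FRET signal, scaled between uninfected and infected controls.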

[2] = qHTS for Inhibitors of the Functional Ribonucleoprotein Complex (vRNP) of Lassa (LASV) Arenavirus: LASV Primary Screen - GLuc reporter signal (AID 1347082; calls by dose curve; tested in HEK293 reporter line; further: series mostly up to about 57 µM; nearly all actives have a fitted effect of over 60% in size)
[3] = qHTS for Inhibitors of the Functional Ribonucleoprotein Complex (vRNP) of Lymphocytic Choriomeningitis Arenaviruses (LCMV): Viability assay - alamar blue signal for LCMV Primary Screen (AID 1347085; calls by dose curve; tested in HEK293 reporter line; further: series mostly up to about 57 µM; nearly all actives have a fitted effect of over 80% in size)
[4] = target: Nucleoprotein (Lymphocytic choriomeningitis virus (strain Armstrong)) (UniProt P09992); assay: qHTS for Inhibitors of the Functional Ribonucleoprotein Complex (vRNP) of Lymphocytic Choriomeningitis Arenaviruses (LCMV): LCMV Primary Screen - GLuc reporter signal (AID 1347086; calls by dose curve; further: series mostly up to about 57 µM; nearly all actives have a fitted effect of over 70% in size)
[5] = qHTS for Inhibitors of the Functional Ribonucleoprotein Complex (vRNP) of Lassa (LASV) Arenavirus: Viability assay - alamar blue signal for LASV Primary Screen (AID 1347083; calls by dose curve; tested in HEK293 reporter line; further: series mostly up to about 57 µM; nearly all actives have a fitted effect of over 80% in size)

Measured: Potency

Nucleoprotein (Lymphocytic choriomeningitis virus (strain Armstrong)), sequence (P09992 whole entry, looked up): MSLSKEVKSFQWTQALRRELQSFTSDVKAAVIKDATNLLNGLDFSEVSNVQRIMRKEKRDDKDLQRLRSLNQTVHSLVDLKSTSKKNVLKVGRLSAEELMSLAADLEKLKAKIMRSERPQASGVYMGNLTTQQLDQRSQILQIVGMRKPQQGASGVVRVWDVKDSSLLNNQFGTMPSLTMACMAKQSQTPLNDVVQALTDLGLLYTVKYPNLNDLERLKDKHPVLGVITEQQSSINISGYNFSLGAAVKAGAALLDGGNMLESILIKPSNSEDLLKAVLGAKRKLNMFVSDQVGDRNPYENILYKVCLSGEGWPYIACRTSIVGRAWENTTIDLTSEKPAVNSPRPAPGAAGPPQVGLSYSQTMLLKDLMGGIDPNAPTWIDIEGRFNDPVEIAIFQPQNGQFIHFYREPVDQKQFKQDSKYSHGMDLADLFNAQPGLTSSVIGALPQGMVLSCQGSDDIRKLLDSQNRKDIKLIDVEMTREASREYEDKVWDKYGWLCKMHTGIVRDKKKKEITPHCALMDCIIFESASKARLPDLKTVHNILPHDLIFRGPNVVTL

CN(C)C(=O)Oc1cc(OC(=O)N(C)C)cc(C(O)CNC(C)(C)C)c1 (stereo not given)
inactive: [1] | [2] | [3] | [4]

O=C(N[C@@H]1N=C(c2ccccc2F)c2cccc3c2N(CC3)C1=O)c1cc2ccccc2[nH]1
inactive: [1] | [2] | [3] | [4]

CCc1cc(OC)c(C[C@H](C)N)cc1OC
inactive: [1] | [2] | [5] | [3] | [4]

CCC(=O)OC1(c2ccccc2)CCN(C)CC1
inactive: [1] | [2] | [5] | [3] | [4]

COc1cc(CC(C)N)c(OC)cc1Br (stereo not given)
inactive: [1] | [2] | [4]

ClCc1cccc(Cl)c1
inactive: [1] | [2] | [5] | [3] | [4]

Oc1ccc2[nH]cc(CCCCN3CC=C(c4ccccc4)CC3)c2c1
inactive: [1] | [2] | [5] | [3] | [4]

Oc1ccc([C@H]2CNCc3c2ccc(O)c3O)cc1O
inactive: [1] | [2] | [5] | [3] | [4]

O=C(CCCN1CCC(n2c(=O)[nH]c3ccccc32)CC1)c1ccc(F)cc1
inactive: [1] | [2] | [5] | [3] | [4]

C#C[C@]1(O)CC[C@H]2[C@@H]3CCC4=CC(=O)CCC4=C3C=C[C@@]21CC
inactive: [1] | [2] | [5] | [3] | [4]

C[C@]12Cc3nonc3C[C@@H]1CC[C@@H]1[C@@H]2CC[C@@]2(C)[C@H]1CC[C@]2(C)O
inactive: [1] | [2] | [3] | [4]

CNC(C)Cc1ccccc1OC (stereo not given)
inactive: [1] | [2] | [5] | [3] | [4]
